Structures are written as SMILES. Results filed as inconclusive are left out. Active and inactive are the calls of the source. Calls come from the whole dose curve; as a rule, active = well fitted cell-killing curve with a large enough effect; inconclusive = small, poorly fitted or top-dose-only effect; inactive = no such curve, though single readings can be large or run the other way.
Potency is the fitted concentration of half-maximal effect.

The nature of the experiment: qHTS of pediatric cancer cell lines to identify multiple opportunities for drug repurposing: Primary screen for NB1643 cells (AID 1347099).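 For activity change, negative = cytotoxic: plate controls were DMSO neutral control for no effect and bortezomib positive control for full effect.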 Note: nearly all actives have a fitted effect of over 50% in size. Conditions: NB1643 neuroblastoma viability, CellTiter-Glo luminescence, 48 h; series mostly up to 46 µM; activity change, negative = cytotoxic: at the top concentration. In short, it runs like this: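 500-1,000 cells/well; 5 h pre-incubation 37 °C/5% CO2; compound pinned; 48 h; CellTiter-Glo, 15 min RT; luminescence. MIPE 11-pt from 0.78 nM, NPC 8-pt from 0.59 nM final. Bortezomib 2.3 µM final as positive control.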
Background: Quantitative high-throughput screening tests each substance at several concentrations.
`CC(=O)O[C@]1(C(C)=O)CC[C@H]2[C@@H]3C=C(C)C4=CC(=O)CC[C@]4(C)[C@@H]3CC[C@@]21C`: the Potency was 2.64 µM (active). Still for that read-out and setting: next, `Cn1cc(-c2cnn3c(N)c(Br)c([C@H]4CCCNC4)nc23)cn1`: 1.32 µM (active); `CN(CC(=O)N(Cc1ccc(C2CCCCC2)cc1)c1ccc(C(=O)O)c(O)c1)S(=O)(=O)c1c(F)c(F)c(F)c(F)c1F`: 20.9 µM (active); `C=CC(=O)N1CCc2ccc(-n3c(=O)ccc4cnc5ccc(-c6cnn(C)c6)cc5c43)cc21`: 2.35 µM (active). `CC(C)c1cnn2c(NCc3ccccc3)cc(NCCCCCCN)nc12`: the Potency is 18.7 µM (active).

As for `O=C(O)CCCCCC(=O)NN=C1CCCC1`, the “activity change, negative = cytotoxic” value is 11.7% (inactive). Consider `C#C[C@]1(O)CC[C@@H]2[C@@H]3CCc4cc(O)ccc4[C@H]3CC[C@@]21C`, for which the Potency was 20.9 µM (active). Turning to `Cc1cnn(C)c1C(=O)Nc1cc(Nc2ccc3c(C=Cc4ccccn4)n[nH]c3c2)ccc1F`, the Potency was 14.8 µM (active). For `Cc1cncc2cccc(S(=O)(=O)N3CCCN(C(=O)CN)C[C@@H]3C)c12`, the “activity change, negative = cytotoxic” value was -16.2% (inactive). As to `N#CC(=C(O)c1ccc(Cl)cc1Cl)c1nc2cc(Cl)ccc2c(=O)[nH]1`, the Potency was 20.9 µM (active). Same read-out and setting: next, `CCc1cc(C(C)=NOCc2ccc(C3CCCCC3)c(C(F)(F)F)c2)ccc1CN1CC(C(=O)O)C1`: 2.64 µM (active). `C[C@@H](NCc1cc2ccccc2[nH]1)c1cccc2ccccc12`: the “activity change, negative = cytotoxic” value was -17.8% (inactive). Still for that read-out and setting: next, `Cc1cn([C@@H]2O[C@H](CO)[C@@H](O)[C@H]2F)c(=O)[nH]c1=O`: 5.38% (inactive); `C[C@]12CCC(=O)C=C1[C@@H]1CC1[C@H]1[C@H]3[C@@H]4C[C@H]4[C@@]4(CCC(=O)O4)[C@@]3(C)CC[C@H]12` (some centres undefined): -14.1% (inactive).

The values above are taken from PubChem BioAssay (NCATS).
